Inconclusive results are not listed. A number with no mark means an inactive call. The call rests on the fitted dose curve; in most records, active means well fitted curve in the direction sought with a large enough effect; inconclusive means small, poorly fitted or top-dose-only effect, or another doubt; inactive means no such curve, though single readings can be large; an effect the other way counts as inactive or inconclusive.
Target: Aldehyde dehydrogenase, mitochondrial (Homo sapiens) (UniProt P05091)
Assay: qHTS for Inhibitors of the Aldehyde Dehydrogenase Family (ALDH2) Primary screen (AID 2061308);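 further: plate controls were vehicle for no effect and reference inhibitor for full effect; nearly all actives have a fitted effect of over 55% in size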
Details: ALDH2 enzyme inhibition qHTS, 1536-well; series mostly up to 56 µM; activity change, negative = inhibition: at the top concentration

| SMILES | activity change, negative = inhibition |
| --- | --- |
| C[C@@H]1COCCN1c1cc(C2(S(C)(=O)=O)CC2)nc(-c2cccc3[nH]ccc23)n1 | 5.13% |
| CCCn1c(C)nc2c(N3CCC(N4CCN(C)CC4)CC3)nc(C)nc21 | 13.4% |
| Cc1ccc(S(=O)(=O)Nc2ccccc2Nc2nc(-c3ccccc3)cs2)cc1 | -6.16% |
| Cc1ccc(S(=O)(=O)Nc2cnccc2C(=O)Nc2nc(-c3ccncc3)cs2)cc1 | 6.31% |
| O=c1c2[nH]c3cc(Br)sc3c2cnn1Cc1ccccc1F | 7.57% |
| C=C1CC2OC(=O)C(=C)C2C(OC(=O)/C(C)=C\C)CC2(C)OC1=CC2=O (stereo not given) | 4.58% |
| O=C1CCc2cc(S(=O)(=O)Nc3ccc(-c4ccccc4)cc3)ccc2N1 | -18% |
| CN(C)CCCNC(=O)c1ccc(-c2cnc3c(O)ccc(C(=O)O)c3c2)cc1 | -6.91% |
| N#Cc1cnc(NS(=O)(=O)c2ccc(NC(=O)Cc3ccc(F)c(Cl)c3)cc2)s1 | -4.37% |
| N#Cc1cc(NC(=O)Nc2nnc(-c3ccncc3)s2)ccc1-c1ccc[nH]1 | 8.45% |
| Cc1ccc(OCCn2c(CCNC(=O)c3ccc(C)cc3)nc3ccccc32)cc1 | -5.5% |
| O=C(Cc1ccccc1)Nc1ncnc2c1C(c1ccccc1)c1c(ccc3ccccc13)O2 (stereo not given) | -3.24% |
| Cc1ccc(OCCn2c(CCNC(=O)C3CCOCC3)nc3ccccc32)cc1 | -0.495% |
| Cc1cc(C)nc(NC(=S)N2CCN(c3ccc(F)c(F)c3)CC2)c1 | 3.66% |
| Brc1ccc(-c2csc(N3CCNCC3)n2)cc1 | 2.53% |
| CCN(CC)CCCn1c(-c2ccccc2)nc2c(N3CCOCC3)nc(C)nc21 | 12.1% |
| COc1ccc(OC)c(C2=Nn3c(nnc3-c3ccccc3C)SC2)c1 | 22% |
| CCOc1ccc(CCNC(=O)c2cc3sccc3[nH]2)cc1OCC | 7.3% |
| O=C(Nc1nc(-c2ccccc2)cs1)c1ccncc1NS(=O)(=O)c1ccc(F)cc1Cl | 1.79% |
| CC(=O)Nc1sc2c(c1-c1ccc3c(c1)CCO3)CCNC2 | 0.229% |

| SMILES | activity change, negative = inhibition |
| --- | --- |
| C[C@@H]1C[C@@H](O)[C@@]23CO[C@@H](O)[C@@H]2CCC[C@@H]3[C@@]12C[C@@H](c1ccoc1)OC2=O | 0.709% |
| Cc1nc(NCc2ccccc2)c2nc(-c3ccccc3)n(CC(C)(C)CN(C)C)c2n1 | -28.6% |
| CCCCC(O)C(=O)Nc1cc(C(F)(F)F)ccc1Cl (stereo not given) | 16.7% |
| Cc1cc(C)n2ncc(C(=O)Nc3ccccc3C)c2n1 | 2% |
| CC1=C(C(=O)Nc2nc3ccccc3s2)C(c2nn(C)cc2Cl)N=C(Nc2nc3ccccc3o2)N1 (stereo not given) | -3.56% |
| COc1ccc(-c2csc(N3CCC(C(N)=O)CC3)n2)cc1OC | 5.59% |
| Cc1cc(C)nc(NC(=S)N2CCN(c3nc4ccccc4o3)CC2)c1 | 10.4% |
| O=C(NCc1nnc(-c2cc3ccccc3[nH]2)o1)c1ccccc1 | -2.59% |
| CC1(C)CCCC2(C)C1C(OC(=O)/C=C/C=C/C=O)C=C1COC(=O)C12O (stereo not given) | 4.64% [at 28 µM] |
| COc1cccc(C2=Nn3c(nnc3-c3ccccc3O)SC2)c1 | 3.44% |
| COc1ccc(C2Nc3ccccc3C(=O)N2Cc2ccccc2)cc1COc1c(C)cccc1C (stereo not given) | -11.1% |
| COCCNc1nc(C)nc2c1nc(-c1ccccc1)n2CCCN1CCCCC1C (stereo not given) | 9.71% |
| O=S(=O)(c1ccccc1)N1CCN(c2nc(C3CC3)nc3ccccc23)CC1 | 11.4% |
| CC(=O)c1ccc(C(=O)Nc2nnc(-c3ccco3)o2)cc1 | 3.48% |
| Cc1nc(NC2CCCCC2)c2nc(-c3ccccc3)n(CCN(C)C)c2n1 | 5.98% |
| Fc1cccc(CNc2ncnc3ccc(-c4cccnc4)cc23)c1 | 0.67% |
| CN1[C@@H]2CC[C@H]1CC(OC(c1ccccc1)c1ccccc1)C2 (stereo not given in full) | -1.57% |
| FC(F)(F)c1ccccc1-c1nc(NCc2ccc(Cl)c(Cl)c2)c2ccccc2n1 | -20.8% |
| Cc1noc(C)c1-c1ccc2ncnc(NCc3ccc(C(F)(F)F)o3)c2c1 | 0.897% |
| Fc1cc(Nc2nc(-c3ccncc3)nc3ccccc23)ccc1-c1ccnc(C(F)(F)F)c1 | 0.591% |

Target: Retinaldehyde dehydrogenase 3 (Homo sapiens) (UniProt P47895)
Assay: qHTS for Inhibitors of the Aldehyde Dehydrogenase Family (ALDH1A3) Primary screen (AID 2061315);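 further: plate controls were DMSO vehicle for no effect and reference inhibitor for full effect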
Details: ALDH inhibition qHTS; series mostly up to 56 µM; activity change, negative = inhibition: at the top concentration

| SMILES | activity change, negative = inhibition |
| --- | --- |
| C[C@@H]1COCCN1c1cc(C2(S(C)(=O)=O)CC2)nc(-c2cccc3[nH]ccc23)n1 | 1.59% |
| CCCn1c(C)nc2c(N3CCC(N4CCN(C)CC4)CC3)nc(C)nc21 | 23.3% |
| Cc1ccc(S(=O)(=O)Nc2ccccc2Nc2nc(-c3ccccc3)cs2)cc1 | 9.55% |
| Cc1ccc(S(=O)(=O)Nc2cnccc2C(=O)Nc2nc(-c3ccncc3)cs2)cc1 | 10.5% |
| O=c1c2[nH]c3cc(Br)sc3c2cnn1Cc1ccccc1F | 6.73% |
| C=C1CC2OC(=O)C(=C)C2C(OC(=O)/C(C)=C\C)CC2(C)OC1=CC2=O (stereo not given) | -2.96% |
| O=C1CCc2cc(S(=O)(=O)Nc3ccc(-c4ccccc4)cc3)ccc2N1 | -4.02% |
| CN(C)CCCNC(=O)c1ccc(-c2cnc3c(O)ccc(C(=O)O)c3c2)cc1 | 14.3% |
| N#Cc1cnc(NS(=O)(=O)c2ccc(NC(=O)Cc3ccc(F)c(Cl)c3)cc2)s1 | 13.1% |
| N#Cc1cc(NC(=O)Nc2nnc(-c3ccncc3)s2)ccc1-c1ccc[nH]1 | 7.63% |
| Cc1ccc(OCCn2c(CCNC(=O)c3ccc(C)cc3)nc3ccccc32)cc1 | -0.817% |
| O=C(Cc1ccccc1)Nc1ncnc2c1C(c1ccccc1)c1c(ccc3ccccc13)O2 (stereo not given) | 18.1% |
| Cc1ccc(OCCn2c(CCNC(=O)C3CCOCC3)nc3ccccc32)cc1 | 3.85% |
| Cc1cc(C)nc(NC(=S)N2CCN(c3ccc(F)c(F)c3)CC2)c1 | 28.9% |
| Brc1ccc(-c2csc(N3CCNCC3)n2)cc1 | 29.2% |
| CCN(CC)CCCn1c(-c2ccccc2)nc2c(N3CCOCC3)nc(C)nc21 | 6.1% |
| COc1ccc(OC)c(C2=Nn3c(nnc3-c3ccccc3C)SC2)c1 | 7.18% |
| CCOc1ccc(CCNC(=O)c2cc3sccc3[nH]2)cc1OCC | 6.86% |
| O=C(Nc1nc(-c2ccccc2)cs1)c1ccncc1NS(=O)(=O)c1ccc(F)cc1Cl | 11.2% |
| CC(=O)Nc1sc2c(c1-c1ccc3c(c1)CCO3)CCNC2 | -16.5% |

| SMILES | activity change, negative = inhibition |
| --- | --- |
| C[C@@H]1C[C@@H](O)[C@@]23CO[C@@H](O)[C@@H]2CCC[C@@H]3[C@@]12C[C@@H](c1ccoc1)OC2=O | -12.6% |
| Cc1nc(NCc2ccccc2)c2nc(-c3ccccc3)n(CC(C)(C)CN(C)C)c2n1 | 7.99% |
| CCCCC(O)C(=O)Nc1cc(C(F)(F)F)ccc1Cl (stereo not given) | 5.28% |
| Cc1cc(C)n2ncc(C(=O)Nc3ccccc3C)c2n1 | 2.16% |
| CC1=C(C(=O)Nc2nc3ccccc3s2)C(c2nn(C)cc2Cl)N=C(Nc2nc3ccccc3o2)N1 (stereo not given) | 12.1% |
| COc1ccc(-c2csc(N3CCC(C(N)=O)CC3)n2)cc1OC | -9.09% |
| Cc1cc(C)nc(NC(=S)N2CCN(c3nc4ccccc4o3)CC2)c1 | 18.6% |
| O=C(NCc1nnc(-c2cc3ccccc3[nH]2)o1)c1ccccc1 | 15% |
| CC1(C)CCCC2(C)C1C(OC(=O)/C=C/C=C/C=O)C=C1COC(=O)C12O (stereo not given) | -4.68% [at 28 µM] |
| COc1cccc(C2=Nn3c(nnc3-c3ccccc3O)SC2)c1 | 7.8% |
| COc1ccc(C2Nc3ccccc3C(=O)N2Cc2ccccc2)cc1COc1c(C)cccc1C (stereo not given) | 5.55% |
| COCCNc1nc(C)nc2c1nc(-c1ccccc1)n2CCCN1CCCCC1C (stereo not given) | 20.7% |
| O=S(=O)(c1ccccc1)N1CCN(c2nc(C3CC3)nc3ccccc23)CC1 | -2.3% |
| CC(=O)c1ccc(C(=O)Nc2nnc(-c3ccco3)o2)cc1 | -9.2% |
| Cc1nc(NC2CCCCC2)c2nc(-c3ccccc3)n(CCN(C)C)c2n1 | 3.41% |
| Fc1cccc(CNc2ncnc3ccc(-c4cccnc4)cc23)c1 | -14.8% |
| CN1[C@@H]2CC[C@H]1CC(OC(c1ccccc1)c1ccccc1)C2 (stereo not given in full) | -3.71% |
| FC(F)(F)c1ccccc1-c1nc(NCc2ccc(Cl)c(Cl)c2)c2ccccc2n1 | -4.91% |
| Cc1noc(C)c1-c1ccc2ncnc(NCc3ccc(C(F)(F)F)o3)c2c1 | 14.5% |
| Fc1cc(Nc2nc(-c3ccncc3)nc3ccccc23)ccc1-c1ccnc(C(F)(F)F)c1 | 1.86% |

Reference: PubChem BioAssay (NCATS)
